SMN2 splice up – enhancers of SMN2 splice variant expression; HEK293 SMN2-luciferase splicing reporter, luminescence, 30-36 h; Potency, µM (highest dose often 46.1 µM), actives largely listed as activators; 2.8% of 210,000 active; AID 1458; further: nearly all actives have a fitted effect of over 55% in size
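HEK293 cells carry an SMN2 […]–luciferase reporter in which exon 7 inclusion puts luciferase in frame. Cells were plated 10-12 h before compound addition, then incubated 30-36 h at 37C. ONE-Glo luminescence was read; sodium butyrate at 4.5 mM final served as control.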
KinaseGlo FLuc – blocks Kinase-Glo luciferase, a counter-screen artifact. Q27757. Kinase-Glo luciferase, ATP luminescence, 8 min. Potency, µM (series often up to 38.3 µM), most hits filed as inhibitors. 0.28% of 200,000 active. AID 1379; further: nearly all actives have a fitted effect of over 60% in size
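Luminescence was the read-out, taken after 8-minute incubation at ambient temperature. Luciferase turned over luciferin with 10 uM ATP in imidazole pH 7.2 buffer containing KCl, MgCl2, Tween 20 and BSA.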
NPC1 prom act – NPC1 promoter activation; Huh7 NPC1 promoter luciferase reporter, 24 h; Potency, µM (top dose mostly 9.22 µM), hits mostly activators; 2.4% of 320,000 active; AID 485313; further: nearly all actives have a fitted effect of over 60% in size
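Quantitative HTS used a cell-based reporter: Huh7 cells stably bearing the NPC1 promoter upstream of luciferase were treated with compounds for 24 h, and promoter activation was read as luminescence.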
Rab9 prom act – activators of Rab9 promoter; AID 485297; 2.8% of 320,000 active; Huh7 Rab9 promoter-luciferase reporter, luminescence, 24 h; Potency, µM (top dose mostly 9.22 µM), actives largely listed as activators; further: nearly all actives have a fitted effect of over 60% in size
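Rab9 promoter-driven luciferase in stably transfected Huh7 cells; 1500 cells/well rested 2 h, exposed to compound in DMSO for 24 h at 37 °C, 5% CO2. Luminescence read 10 min after adding luciferase reagent at ambient temperature.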
FLuc counter – firefly luciferase modulation, counter-screen for miR-21 project | purified FLuc, Km substrates, luminescence inhibition | Potency, µM (highest dose often 57.5 µM), most hits filed as inhibitors | P08659 | 6.9% of 360,000 active; further: nearly all actives have a fitted effect of over 55% in size
Target sequence (P08659 whole entry, looked up): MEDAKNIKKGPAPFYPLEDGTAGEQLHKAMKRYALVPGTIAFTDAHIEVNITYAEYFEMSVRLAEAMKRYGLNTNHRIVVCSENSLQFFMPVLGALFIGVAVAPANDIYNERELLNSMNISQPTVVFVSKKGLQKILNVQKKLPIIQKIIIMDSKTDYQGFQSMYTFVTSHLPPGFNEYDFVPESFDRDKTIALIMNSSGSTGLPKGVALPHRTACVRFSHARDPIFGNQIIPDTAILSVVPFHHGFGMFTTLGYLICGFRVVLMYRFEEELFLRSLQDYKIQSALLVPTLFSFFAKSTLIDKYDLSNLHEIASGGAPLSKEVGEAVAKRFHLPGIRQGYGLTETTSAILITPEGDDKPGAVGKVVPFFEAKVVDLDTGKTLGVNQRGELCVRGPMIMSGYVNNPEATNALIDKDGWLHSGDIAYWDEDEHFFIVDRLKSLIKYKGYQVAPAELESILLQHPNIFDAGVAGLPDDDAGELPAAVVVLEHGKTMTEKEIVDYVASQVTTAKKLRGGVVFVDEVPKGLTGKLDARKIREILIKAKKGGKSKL
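Purified P. pyralis luciferase, 10 nM final, with Km-level 10 uM D-luciferin and 10 uM ATP in 50 mM Tris acetate pH 7.5, 10 mM Mg acetate, 0.01% Tween-20, 0.05% BSA; 6-point qHTS titration about 60 µM downward; luminescence read.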
A number is an active result; 0 = inactive; ? = inconclusive; - = not tested or not shown; ! = repeats disagree. Only some compounds are listed: those with a hit (about 7.3% of all), similar ones and a draw of the others. The call rests on the fitted dose curve; in most records, active means well fitted curve in the direction sought with a large enough effect; inconclusive means small, poorly fitted or top-dose-only effect, or another doubt; inactive means no such curve, though single readings can be large; an effect the other way counts as inactive or inconclusive.

SMILES	SMN2 splice up	KinaseGlo FLuc	NPC1 prom act	Rab9 prom act	FLuc counter
COc1ccc2c(c1)C1=NN(/C(C)=C/C(C)=O)C(c3cccc(F)c3)C1CC2 (stereo not given)	0	0	0	0	?
COC(=O)CCn1cnc2onc(-c3cc(F)cc(F)c3)c2c1=O	0	-	-	-	0
CCOc1ccc(CNC(=S)N/N=C\c2ccc([N+](=O)[O-])cc2)cc1	0	0	0	0	0
O=C(NCc1ccccc1)c1cccc(NC(=O)c2ccco2)c1	0	0	0	0	0
Cc1cccc(C(=O)OCC(=O)N2CCCCCC2)c1O	-	-	3.2µM	3.2µM	-
CCc1ccc2oc(C(=O)Nc3c(C)n(C)n(-c4ccccc4)c3=O)cc(=O)c2c1	0	-	-	-	0
CC(C)NC(=O)c1cnc2sc(N3CCCCCC3)nn2c1=O	-	-	-	-	0
CCCc1ccc(OCc2ccc(C(=O)N/N=C/c3cccnc3)o2)cc1	-	-	0.4µM	0.45µM	?
O=C(Nc1nc2ccccc2s1)NC1CCCCC1	-	0	1.4µM	0.63µM	1.9µM
Cc1ccc2nc(SCc3nc(-c4ccccc4C)no3)[nH]c2c1	0	-	-	-	0
Cc1ccc2oc(=O)n(CCCOc3ccc(Cl)cc3)c2c1	0	-	-	-	0
COc1ccc(-n2nc(C(=O)NCC(=O)N3CCCCCC3)c3ccccc3c2=O)cc1OC	-	-	0	0	6.7µM
CC(C)c1ccc(NC(=O)c2ccc(Br)o2)cc1	2.51µM	0	0.891µM	0.631µM	2.13µM
COc1cccc(OC)c1C(=O)NCCc1csc(-c2ccc(Cl)cc2)n1	-	-	-	-	0
Cc1cccc(CCNC(=O)c2cnc3c(C)cccn3c2=O)c1	-	-	-	-	4.3µM
COc1ccc(CCNC(=O)Cc2c(C)c3cc4c(C(C)(C)C)coc4c(C)c3oc2=O)cc1OC	0	-	-	-	0
O=C1c2ccccc2C(=O)N1CCOc1ccccc1Cl	-	-	0	0	0
Cc1cccc(OCCSc2nc(-c3cccs3)nc3cc(=O)[nH]n23)c1	-	-	-	-	15.1µM
CCc1ccccc1NC(=O)c1ncoc1-c1ccco1	-	-	-	-	0
Cc1ccc(C)c(Nc2cc(C)nc3ncnn23)c1	-	-	?	0.1µM	0
Cc1ccc(CSc2ncnc3c2cnn3Cc2ccccc2)cc1	0	0	0	0	0
CCOc1cccc(/C=N/NC(=O)c2ccc3c(c2)OCCO3)c1O	-	-	0	0	2.39µM
N/C(=N\OC(=O)c1ccc(Br)cc1)c1cccc([N+](=O)[O-])c1	-	-	?	0	0.849µM
Cc1ccc(-c2c3c(=O)n(C)c(=O)n(C)c3c3cnc4ccccc4n23)cc1	0	-	-	-	0
CCOc1ccc(N2C(=O)c3ccccc3C2O)cc1 (stereo not given)	13µM	0	3.2µM	?	12µM
SMILES	SMN2 splice up	KinaseGlo FLuc	NPC1 prom act	Rab9 prom act	FLuc counter
Cc1cccc(C(=O)O/N=C(\N)c2ccc(Br)cc2)c1	0	0	0.56µM	0.71µM	3µM
COc1ccc(-c2nc(-c3ccc(Br)o3)no2)cc1	10µM	0	0.63µM	0.45µM	0.95µM
Cc1cccc(N2CCN(C(=O)CS(=O)(=O)Cc3nc(-c4ccccc4C)oc3C)CC2C)c1 (stereo not given)	0	-	-	-	0
Brc1ccc(-c2nnc(-c3cccc(Br)c3)o2)cc1	0	0	3.2µM	0	9.5µM
Cc1ccccc1-c1noc(CSc2nc(-c3ccc(F)cc3)cc(=O)[nH]2)n1	-	-	-	-	0
CNC(=O)c1ccc(Nc2nnc(-c3ccc(C)c(S(=O)(=O)NC(C)(C)C)c3)c3ccccc23)cc1	0	-	-	-	0
O=C(N/N=C/c1ccccc1)c1ccc(N2CCOCC2)c([N+](=O)[O-])c1	0	0	0	0	0
O=C(c1ccc(Cl)cc1)c1cnc(-c2ccccc2)s1	0	0	2.2µM	2.8µM	?
Cc1ccc(Cl)cc1NC(=O)CN1C(=O)CCc2ccccc21	-	-	-	-	0
CS(=O)(=O)Nc1ccc(OCc2ccccc2)cc1	?	0	?	?	13µM
O=C(Nc1ccc2nc3ccccc3nc2c1)c1ccc(Br)cc1	0	0	0	0	0
CCCCN(C)CCCNC(=O)C1CCN(c2nc3ccc(CC)cc3s2)CC1	0	-	-	-	15µM
CCN(CC)c1ccc(-c2nn3c(-c4cccnc4)nnc3s2)cc1	0	0	0	0	21µM
CCc1cc(C(=O)Cc2ccccn2)c(O)cc1O	-	-	0	0	0
Cc1cc(N/N=C/c2ccccc2O)nc(N2CCOCC2)n1	-	-	0	0	12µM
Cc1ccccc1Nc1oc(-c2ccccc2)nc1-c1ccccc1	0	0	-	-	-
Cc1c(/C=C/C(=O)c2ccccc2)cnn1C	?	?	?	?	4.8µM
COc1ccc(/C=C2\CCCC3C2=NN(C(=O)CSc2ncn[nH]2)C3c2ccc(OC)cc2)cc1 (stereo not given)	0	0	0	0	0
CCn1c(SCC(=O)c2ccccc2)nnc1-c1cccs1	0	0	?	?	9.5µM
Oc1oc(-c2ccco2)nc1C=Nc1cccc(Cl)c1	0	0	0	0	15µM
O=c1c(S(=O)(=O)c2ccccc2)cn(Cc2ccc(F)cc2)c2cc(N3CCOCC3)c(F)cc12	-	-	-	-	0
CCN(CC)C(=O)Oc1ccc2c(=O)c(-c3ccc(OC)cc3)coc2c1	0	0	1.8µM	?	8.5µM
O=C(N/N=C/c1cc([N+](=O)[O-])ccc1O)C1CC1	-	-	0	0	0
COc1ccccc1/C=C/c1nc(C#N)c(N(C)C)o1	10µM	-	?	?	7.6µM
O=C(/C=C/c1ccc(N2CCCCC2)c([N+](=O)[O-])c1)c1ccc(O)cc1	0	0	?	?	4.8µM
SMILES	SMN2 splice up	KinaseGlo FLuc	NPC1 prom act	Rab9 prom act	FLuc counter
c1ccc(CCn2nnc3ccccc32)cc1	-	-	3.2µM	3.2µM	11µM
Cc1nn(CC(=O)N2CCC(C)CC2)c(=O)c2cc3sccc3n12	0	-	-	-	0
CCOC(=O)c1c(C)[nH]c(C=Nc2ccc(OC)cc2)c1O	11µM	0	4µM	2.2µM	21µM
O=c1[nH]c(-c2ccccn2)nc2sc(-c3ccccc3)cc12	8.91µM	0	3.55µM	?	2.13µM
CCCN1CCCc2ccccc21	0	0	0	0	0
COc1cc(/C=N/n2c(-c3ccc4c(c3)NC(=O)CO4)csc2=Nc2cccc(C)c2)ccc1O	0	0	0	0	?
O=C1c2ccccc2C(=O)N1CCC1=CCCCC1	0	0	0	0	15µM
Cc1nc2cc(NC(=O)CCS(=O)(=O)c3ccccc3)ccc2s1	10µM	0	2µM	1.41µM	9.53µM
Cc1ccc(/C=c2/sc3n(c2=O)CCCN=3)o1	13µM	0	?	2.8µM	15µM
Cc1c(C)c2ccc(O[C@@H]3O[C@H](CO)[C@H](O)[C@H](O)[C@H]3O)cc2oc1=O	-	-	0	0	0
Cc1cccc(N2CCN(C(=O)Cn3c(C)c4cnn(-c5ccccc5)c(=O)c4c3C)CC2)c1C	0	-	-	-	0
COc1cccc(C(=O)/C=C/Nc2ccc(S(=O)(=O)Nc3ccc(C(C)=O)cc3)cc2)c1	-	-	0	0	?
Cc1ccc(-c2nc(S(=O)(=O)c3ccc(C)cc3)c(N3CCCCC3)o2)cc1	0	-	-	-	0
COc1ccc(C(=O)Nc2ccc3ccccc3c2)cc1	-	-	0.0891µM	?	0.19µM

Screens: PubChem, National Center for Advancing Translational Sciences (NCATS)
